# Reference: PubChem BioAssay (NCATS)
# Unmarked numbers belong to inactive results. Inconclusive results are not listed. Entries that show only a call come without a potency. Calls of active or inactive are those of the source. Calls come from the whole dose curve; as a rule, active = well fitted curve in the direction sought with a large enough effect; inconclusive = small, poorly fitted or top-dose-only effect, or another doubt; inactive = no such curve, though single readings can be large; an effect the other way counts as inactive or inconclusive.
# Assay: Cell Viability - Mesenchymal (AID 546);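 note: cells exposed to compound for 40 hours before reading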; note: potency is the fitted concentration of half-maximal effect
# Conditions: mesenchymal cells viability, qHTS; series mostly up to 91.7 µM
# Summary of the method: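 Human renal mesenchymal cells (glomerulus-derived), 1000 cells/well, 5 hr 37 °C pre-incubation; compound 40 hr, 37 °C; CellTiter-Glo, 20 min RT; luminescence; AC50 via Hill equation.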
row,Compound,Potency
1,O=C(O)C(Br)Br,inactive
2,Cc1ccc(OP(=O)(Oc2ccc(C)cc2)Oc2ccc(C)cc2)cc1,inactive
3,Oc1c(Cl)c(Cl)cc(Cl)c1Cl,inactive
4,Nc1ccc(Cc2ccc(N)c(Cl)c2)cc1Cl,inactive
5,CN(C)c1ccc(N(C)C)cc1,inactive
6,Brc1ccc(Oc2ccc(Br)cc2Br)c(Br)c1,inactive
7,CN1CSC(=S)N(C)C1,inactive
8,ClCC(Cl)Cl,inactive
9,C=CC(=O)OCCO,inactive
10,CC(C)Br,inactive
11,O=[N+]([O-])c1ccc(O)c([N+](=O)[O-])c1,inactive
12,CC(C)[N+](=O)[O-],inactive
13,Cc1cc(-c2cc(C)c(N)c(C)c2)cc(C)c1N,inactive
14,Nc1cc(Cl)ccc1O,inactive
15,CCN(N=O)C(N)=O,inactive
16,N#CC(Cl)(Cl)Cl,inactive

row,Compound,Potency
1,CCCCC(CC)COC(=O)c1ccc(C(=O)OCC(CC)CCCC)c(C(=O)OCC(CC)CCCC)c1 (centres undefined),inactive
2,O=C(O)C(Br)CBr (centres undefined),inactive
3,Nc1c(Br)cc([N+](=O)[O-])cc1[N+](=O)[O-],inactive
4,Cc1cc(C)cc(OP(=O)(Oc2cc(C)cc(C)c2)Oc2cc(C)cc(C)c2)c1,inactive
5,N#CC(Br)Br,inactive
6,COP(=S)(OC)SCn1nnc2ccccc2c1=O,inactive
7,Nc1ccc([N+](=O)[O-])cc1N,inactive
8,OCCCCO,inactive
9,O=[N+]([O-])c1cc(Cl)c(Cl)c(Cl)c1,inactive
10,CC(C)(COCC1CO1)COCC1CO1 (centres undefined),inactive
11,COc1ccccc1N,inactive
12,CC(C)(C)OOC(=O)c1ccccc1,inactive
13,COC(C)(C)C,inactive
14,C(CCOCC1CO1)COCC1CO1 (centres undefined),inactive
15,CN(C)c1ccc(N)cc1,inactive
16,O=[N+]([O-])/C=C/c1ccccc1,25.1 µM (active)

# Assay: Cellular Toxicity (caspase-3) HepG2 (AID 654);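 note: cells exposed to compound for 16 hours before reading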
# Conditions: HepG2 caspase-3 activation, luminescence, 0% = DMSO only, 100% = tamoxifen; series mostly up to 92.2 µM
# Summary of the method: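 Caspase 3/7 activation in HepG2 is measured as rising luminescence after a 16 hr treatment at 37 °C. Values are scaled between DMSO basal and 100 uM tamoxifen, and AC50 is fitted with the Hill equation.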
row,Compound,outcome
1,O=C(O)C(Br)Br,inactive
2,Cc1ccc(OP(=O)(Oc2ccc(C)cc2)Oc2ccc(C)cc2)cc1,inactive
3,Oc1c(Cl)c(Cl)cc(Cl)c1Cl,inactive
4,Nc1ccc(Cc2ccc(N)c(Cl)c2)cc1Cl,inactive
5,CN(C)c1ccc(N(C)C)cc1,inactive
6,Brc1ccc(Oc2ccc(Br)cc2Br)c(Br)c1,inactive
7,O=[N+]([O-])c1c(Cl)c(Cl)c(Cl)c(Cl)c1Cl,inactive
8,CN1CSC(=S)N(C)C1,inactive
9,ClCC(Cl)Cl,inactive
10,C=CC(=O)OCCO,inactive
11,CC(C)Br,inactive
12,O=[N+]([O-])c1ccc(O)c([N+](=O)[O-])c1,inactive
13,CC(C)[N+](=O)[O-],inactive
14,CCCC[N+](=O)[O-],inactive
15,Cc1cc(-c2cc(C)c(N)c(C)c2)cc(C)c1N,inactive
16,Nc1cc(Cl)ccc1O,inactive
17,CCN(N=O)C(N)=O,inactive
18,N#CC(Cl)(Cl)Cl,inactive
19,CCCCC(CC)COC(=O)c1ccc(C(=O)OCC(CC)CCCC)c(C(=O)OCC(CC)CCCC)c1 (centres undefined),inactive
20,O=C(O)C(Br)CBr (centres undefined),inactive

row,Compound,outcome
1,Nc1c(Br)cc([N+](=O)[O-])cc1[N+](=O)[O-],inactive
2,O=[N+]([O-])c1ccccc1CCl,inactive
3,Cc1cc(C)cc(OP(=O)(Oc2cc(C)cc(C)c2)Oc2cc(C)cc(C)c2)c1,inactive
4,N#CC(Br)Br,inactive
5,O=C(O)C(Cl)Br (centres undefined),inactive
6,COP(=S)(OC)SCn1nnc2ccccc2c1=O,inactive
7,Nc1ccc([N+](=O)[O-])cc1N,inactive
8,O=C(O)c1cccc(Cl)c1,inactive
9,Cc1cc(N=Nc2ccccc2C)ccc1N,inactive
10,OCCCCO,inactive
11,O=[N+]([O-])c1cc(Cl)c(Cl)c(Cl)c1,inactive
12,CC(C)(COCC1CO1)COCC1CO1 (centres undefined),inactive
13,Cc1ccc2c(c1N)C(=O)c1ccccc1C2=O,inactive
14,COc1ccccc1N,inactive
15,CC(C)(C)OOC(=O)c1ccccc1,inactive
16,c1ccc(N=NNc2ccccc2)cc1,inactive
17,COC(C)(C)C,inactive
18,C(CCOCC1CO1)COCC1CO1 (centres undefined),inactive
19,CN(C)c1ccc(N)cc1,inactive

# Assay: Cellular Toxicity (caspase-3) Jurkat (AID 655);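 note: cells exposed to compound for 16 h at 37 °C before reading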
# Conditions: Jurkat caspase-3 activation, luminescence; caspase-3 activation: at 92.2 µM (top of the series), DMSO = 0%, tamoxifen = 100%
# Summary of the method: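 qHTS in human Jurkat T-cell leukemia line: 16 hr compound treatment at 37 °C, caspase-3/7 activity measured by Caspase-Glo luminescence. AC50 derived from Hill equation.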
row,Compound,caspase-3 activation
1,O=C(O)C(Br)Br,6.46%
2,Cc1ccc(OP(=O)(Oc2ccc(C)cc2)Oc2ccc(C)cc2)cc1,1.7%
3,Nc1ccc(Cc2ccc(N)c(Cl)c2)cc1Cl,25.3%
4,O=[N+]([O-])c1c(Cl)c(Cl)c(Cl)c(Cl)c1Cl,0.645%
5,ClCC(Cl)Cl,0.231%
6,C=CC(=O)OCCO,15.3%
7,CC(C)Br,0.12%
8,O=[N+]([O-])c1ccc(O)c([N+](=O)[O-])c1,-6.84%
9,CC(C)[N+](=O)[O-],1.63%
10,CCCC[N+](=O)[O-],102% (active)
11,Cc1cc(-c2cc(C)c(N)c(C)c2)cc(C)c1N,1.01%
12,O=C(O)C(Br)CBr (centres undefined),1.63%
13,O=[N+]([O-])c1ccccc1CCl,-0.153%
14,Cc1cc(C)cc(OP(=O)(Oc2cc(C)cc(C)c2)Oc2cc(C)cc(C)c2)c1,0.111%
15,O=C(O)C(Cl)Br (centres undefined),-0.427%
16,Nc1ccc([N+](=O)[O-])cc1N,17.7%
17,O=C(O)c1cccc(Cl)c1,-2.79%
18,OCCCCO,-0.218%
19,CC(C)(COCC1CO1)COCC1CO1 (centres undefined),14.4%
20,Cc1ccc2c(c1N)C(=O)c1ccccc1C2=O,-9.07%
21,c1ccc(N=NNc2ccccc2)cc1,6.34%
22,C(CCOCC1CO1)COCC1CO1 (centres undefined),15.1%
23,CN(C)c1ccc(N)cc1,-4.87%
